PubChem BioAssay AID1159580 (chemical genetic matrix, 2015)
Where “and” joins values, the source holds several entries; their conditions need not be identical. Equal entries are not always repeated. In all, about 5,500 compounds went through this assay and about 2,000 (36%) were called active. Roughly 18% stayed inconclusive and do not appear here. This is one part of the list. Unmarked numbers belong to inactive results. No stated cut-off is given here; in the data, active means normalized growth mostly below about 0.91 (no sharp cut-off); inconclusive means no clear call, values can overlap the other calls; inactive means mostly above about 0.92.

Experiment: chemical genetic growth profiling, strain panel (AID 1159580);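 further: tested at 20 µM; growth read once vehicle control cultures reached saturation at 30 °C; 1 = growth at the plate median or of vehicle wells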
Conditions: growth OD

In the case of `Nc1c2c(nc3ccccc13)CCCC2`, the normalized growth (S. cerevisiae deletion strains, locus YKL068W, stronger effect = lower value) is reported as 1.01, the normalized growth (S. cerevisiae deletion strains, locus YKL085W, strain MDH1 (second series), stronger effect = lower value) is reported as 1.01 and the normalized growth (S. cerevisiae deletion strains, locus YKL085W, strain MDH1, stronger effect = lower value) is reported as 1.01. For the same compound, the normalized growth (S. cerevisiae deletion strains, locus YKL160W, strain elf1, stronger effect = lower value) was 1.01, the normalized growth (S. cerevisiae deletion strains, locus YKL190W, strain CNB1, stronger effect = lower value) was 1.02 and the normalized growth (S. cerevisiae deletion strains, locus YKR001C, strain vps1, stronger effect = lower value) was 0.998. For the same compound, the normalized growth (S. cerevisiae deletion strains, locus YKR026C, strain gcn3, stronger effect = lower value) was 0.986, the normalized growth (S. cerevisiae deletion strains, locus YKR091W, strain srl3, stronger effect = lower value) was 0.994 and the normalized growth (S. cerevisiae deletion strains, locus YLL001W, strain dnm1, stronger effect = lower value) was 0.989. The normalized growth (S. cerevisiae deletion strains, locus YLL026W, stronger effect = lower value) was 0.99, the normalized growth (S. cerevisiae deletion strains, locus YLL041C, strain sdh2, stronger effect = lower value) was 0.982 and the normalized growth (S. cerevisiae deletion strains, locus YLR027C, strain aat2, stronger effect = lower value) was 0.984. The normalized growth (S. cerevisiae deletion strains, locus YLR039C, strain RIC1, stronger effect = lower value) was 1.09, the normalized growth (S. cerevisiae deletion strains, locus YLR058C, strain SHM2, stronger effect = lower value) was 1.02 and the normalized growth (S. cerevisiae deletion strains, locus YLR102C, strain apc9, stronger effect = lower value) was 1.01. The normalized growth (S. cerevisiae deletion strains, locus YLR113W, strain HOG1, stronger effect = lower value) was 1.02, the normalized growth (S. cerevisiae deletion strains, locus YLR221C, strain rsa3, stronger effect = lower value) was 0.963 and the normalized growth (S. cerevisiae deletion strains, locus YLR258W, strain gsy2, stronger effect = lower value) was 1. For the same compound, the normalized growth (S. cerevisiae deletion strains, locus YLR262C, strain YPT6 (second series), stronger effect = lower value) was 1.01, the normalized growth (S. cerevisiae deletion strains, locus YLR262C, strain YPT6, stronger effect = lower value) was 1.1 and the normalized growth (S. cerevisiae deletion strains, locus YLR268W, strain sec22, stronger effect = lower value) was 1.01. For the same compound, the normalized growth (S. cerevisiae deletion strains, locus YLR320W, strain mms22, stronger effect = lower value) was 0.947, the normalized growth (S. cerevisiae deletion strains, locus YLR330W, strain CHS5, stronger effect = lower value) was 1.01 and the normalized growth (S. cerevisiae deletion strains, locus YLR342W, strain FKS1 (second series), stronger effect = lower value) was 1. For the same compound, the normalized growth (S. cerevisiae deletion strains, locus YLR342W, strain FKS1, stronger effect = lower value) was 0.999, the normalized growth (S. cerevisiae deletion strains, locus YLR357W, strain rsc2, stronger effect = lower value) was 0.994 and the normalized growth (S. cerevisiae deletion strains, locus YLR370C, strain arc18, stronger effect = lower value) was 1.01. The normalized growth (S. cerevisiae deletion strains, locus YLR371W, strain rom2, stronger effect = lower value) was 1.03, the normalized growth (S. cerevisiae deletion strains, locus YLR384C, strain iki3, stronger effect = lower value) was 0.99 and the normalized growth (S. cerevisiae deletion strains, locus YLR418C, strain cdc73, stronger effect = lower value) was 1.03. It also gave a normalized growth (S. cerevisiae deletion strains, locus YML016C, strain PPZ1, stronger effect = lower value) of 1.01, a normalized growth (S. cerevisiae deletion strains, locus YML032C, strain rad52, stronger effect = lower value) of 1.01 and a normalized growth (S. cerevisiae deletion strains, locus YML120C, strain ndi1, stronger effect = lower value) of 1. It also gave a normalized growth (S. cerevisiae deletion strains, locus YML124C, strain tub3, stronger effect = lower value) of 1.02, a normalized growth (S. cerevisiae deletion strains, locus YMR058W, strain fet3, stronger effect = lower value) of 0.979 and a normalized growth (S. cerevisiae deletion strains, locus YMR078C, strain ctf18, stronger effect = lower value) of 1.02. For the same compound, the normalized growth (S. cerevisiae deletion strains, locus YMR125W, strain sto1, stronger effect = lower value) was 1.01, the normalized growth (S. cerevisiae deletion strains, locus YMR129W, stronger effect = lower value) was 0.99 and the normalized growth (S. cerevisiae deletion strains, locus YMR205C, strain PFK2, stronger effect = lower value) was 1.01. The normalized growth (S. cerevisiae deletion strains, locus YMR223W, strain ubp8, stronger effect = lower value) was 1.01, the normalized growth (S. cerevisiae deletion strains, locus YMR231W, strain pep5, stronger effect = lower value) was 0.976 and the normalized growth (S. cerevisiae deletion strains, locus YMR263W, strain SAP30, stronger effect = lower value) was 1.01. For the same compound, the normalized growth (S. cerevisiae deletion strains, locus YMR307W, strain GAS1, stronger effect = lower value) was 0.999, the normalized growth (S. cerevisiae deletion strains, locus YNL067W, strain RPL9B, stronger effect = lower value) was 0.998 and the normalized growth (S. cerevisiae deletion strains, locus YNL071W, strain lat1, stronger effect = lower value) was 1. It also gave a normalized growth (S. cerevisiae deletion strains, locus YNL128W, strain TEP1, stronger effect = lower value) of 1.01, a normalized growth (S. cerevisiae deletion strains, locus YNL153C, strain GIM3, stronger effect = lower value) of 0.994 and a normalized growth (S. cerevisiae deletion strains, locus YNL175C, strain NOP13, stronger effect = lower value) of 0.99. The normalized growth (S. cerevisiae deletion strains, locus YNL183C, strain NPR1, stronger effect = lower value) was 0.954, the normalized growth (S. cerevisiae deletion strains, locus YNL197C, strain WHI3, stronger effect = lower value) was 1.01 and the normalized growth (S. cerevisiae deletion strains, locus YNL209W, strain ssb2, stronger effect = lower value) was 1.01. For the same compound, the normalized growth (S. cerevisiae deletion strains, locus YNL224C, strain SQS1, stronger effect = lower value) was 0.995, the normalized growth (S. cerevisiae deletion strains, locus YNL233W, strain BNI4, stronger effect = lower value) was 0.999 and the normalized growth (S. cerevisiae deletion strains, locus YNL248C, strain rpa49, stronger effect = lower value) was 0.84 (active). For the same compound, the normalized growth (S. cerevisiae deletion strains, locus YNL250W, strain rad50, stronger effect = lower value) was 1.03, the normalized growth (S. cerevisiae deletion strains, locus YNL271C, strain bni1, stronger effect = lower value) was 1.02 and the normalized growth (S. cerevisiae deletion strains, locus YNL298W, strain CLA4, stronger effect = lower value) was 1.02. The normalized growth (S. cerevisiae deletion strains, locus YNL307C, strain MCK1, stronger effect = lower value) was 1.02, the normalized growth (S. cerevisiae deletion strains, locus YNL322C, strain KRE1 (second series), stronger effect = lower value) was 1.01 and the normalized growth (S. cerevisiae deletion strains, locus YNL322C, strain KRE1, stronger effect = lower value) was 1.01. The normalized growth (S. cerevisiae deletion strains, locus YNR049C, strain mso1, stronger effect = lower value) was 0.975, the normalized growth (S. cerevisiae deletion strains, locus YNR052C, strain pop2, stronger effect = lower value) was 1 and the normalized growth (S. cerevisiae deletion strains, locus YOL006C, strain TOP1, stronger effect = lower value) was 1.05. For the same compound, the normalized growth (S. cerevisiae deletion strains, locus YOL012C, strain htz1) was 0.82, the normalized growth (S. cerevisiae deletion strains, locus YOL147C, strain pex11, stronger effect = lower value) was 1.01 and the normalized growth (S. cerevisiae deletion strains, locus YOR001W, strain rrp6, stronger effect = lower value) was 0.925. For the same compound, the normalized growth (S. cerevisiae deletion strains, locus YOR061W, strain CKA2, stronger effect = lower value) was 1.02, the normalized growth (S. cerevisiae deletion strains, locus YOR069W, strain VPS5, stronger effect = lower value) was 1.01 and the normalized growth (S. cerevisiae deletion strains, locus YOR070C, strain gyp1, stronger effect = lower value) was 0.975. For the same compound, the normalized growth (S. cerevisiae deletion strains, locus YOR080W, strain dia2, stronger effect = lower value) was 0.969, the normalized growth (S. cerevisiae deletion strains, locus YOR083W, strain WHI5 (second series), stronger effect = lower value) was 0.962 and the normalized growth (S. cerevisiae deletion strains, locus YOR083W, strain WHI5, stronger effect = lower value) was 0.994. The normalized growth (S. cerevisiae deletion strains, locus YOR106W, strain vam3, stronger effect = lower value) was 0.997, the normalized growth (S. cerevisiae deletion strains, locus YOR136W, strain idh2, stronger effect = lower value) was 1.02 and the normalized growth (S. cerevisiae deletion strains, locus YOR144C, strain elg1, stronger effect = lower value) was 1.02. For the same compound, the normalized growth (S. cerevisiae deletion strains, locus YOR184W, strain ser1, stronger effect = lower value) was 1.04, the normalized growth (S. cerevisiae deletion strains, locus YOR231W, strain MKK1, stronger effect = lower value) was 0.985 and the normalized growth (S. cerevisiae deletion strains, locus YOR265W, strain rbl2, stronger effect = lower value) was 0.99. For the same compound, the normalized growth (S. cerevisiae deletion strains, locus YOR270C, strain vph1, stronger effect = lower value) was 0.888, the normalized growth (S. cerevisiae deletion strains, locus YOR290C, strain snf2, stronger effect = lower value) was 0.971 and the normalized growth (S. cerevisiae deletion strains, locus YOR316C, strain cot1, stronger effect = lower value) was 1.02. The normalized growth (S. cerevisiae deletion strains, locus YPL051W, strain arl3, stronger effect = lower value) was 0.951, the normalized growth (S. cerevisiae deletion strains, locus YPL055C, strain LGE1, stronger effect = lower value) was 1.02 and 0.992 and the normalized growth (S. cerevisiae deletion strains, locus YPL078C, strain atp4, stronger effect = lower value) was 1.02. For the same compound, the normalized growth (S. cerevisiae deletion strains, locus YPL106C, strain sse1, stronger effect = lower value) was 0.982, the normalized growth (S. cerevisiae deletion strains, locus YPL240C, strain hsp82, stronger effect = lower value) was 0.987 and the normalized growth (S. cerevisiae deletion strains, locus YPL241C, strain CIN2, stronger effect = lower value) was 1.01. The normalized growth (S. cerevisiae deletion strains, locus YPL256C, strain CLN2, stronger effect = lower value) was 0.995, the normalized growth (S. cerevisiae deletion strains, locus YPR119W, strain clb2, stronger effect = lower value) was 1.01 and the normalized growth (S. cerevisiae deletion strains, locus YPR141C, strain kar3, stronger effect = lower value) was 1.01. For the same compound, the normalized growth (S. cerevisiae deletion strains, locus YPR163C, strain tif3, stronger effect = lower value) was 1.01, the normalized growth (S. cerevisiae deletion strains, locus YPR167C, strain met16, stronger effect = lower value) was 1.02 and the normalized growth (S. cerevisiae deletion strains, strain wtn01, stronger effect = lower value) was 1.02. For the same compound, the normalized growth (S. cerevisiae strains, strain wild type, stronger effect = lower value) was 1.02.
